# How the values were obtained:
# [1] = tested on: Vero E6 infected with SARS-CoV-2; test: morphology score (similarity to uninfected cells); higher = more like uninfected cells; details: 24 h
# [2] = tested on: Vero E6 infected with SARS-CoV-2; test: SARS-CoV-2 infection rate relative to infected DMSO; higher = more infection, active = 60 or less; details: 24 h
Compound,morphology score [1],SARS-CoV-2 infection rate [2]
CCCCOc1nc(N)c2c(n1)N(Cc1cccc(CN3CCCC3)c1)CC(=O)N2 (10 µM),-0.135,106% (inactive)
CCOC(=O)CCNc1cc(N2CCc3ccccc3CC2)nc(-c2ccccn2)n1 (0.833333 µM),-0.0369,116% (inactive)
CNC(=O)c1c(I)c(NC(C)=O)c(I)c(C(=O)O)c1I [iothalamic-acid-d3] (10 µM),0.143,104% (inactive)
O=C(O)c1ccccc1C(=O)Nc1ccc(-c2ccccc2)cc1 [kartogenin] (10 µM),0.214,97.5% (inactive)
CC(C)[C@H]1[C@@H]2CC[C@@H](C2)[C@@H]1N (10 µM),0.109,82% (inactive)
C=CCN1CCCC1CNC(=O)c1cc2nn[nH]c2cc1OC (stereo unspecified) [alizapride] (10 µM),-0.124,121% (inactive)
CCCOc1ccc(C(=O)OCCN(CC)CC)cc1N [proxymetacaine] (10 µM),-0.0115,108% (inactive)
COc1ccc(CC2NCCc3c2[nH]c2ccc(C)cc32)c(Cl)c1OC (stereo unspecified) (0.833333 µM),-0.0343,104% (inactive)
O=c1c(-c2ccc(O)cc2)coc2cc(O)cc(O)c12 [genistein] (10 µM),-0.211,119% (inactive)
O=C(O)CC[C@H]1CC[C@@](c2cc(F)ccc2F)(S(=O)(=O)c2ccc(Cl)cc2)CC1 (10 µM),0.0148,110% (inactive)
COC(=O)Nc1nc2cc([S+]([O-])c3ccccc3)ccc2[nH]1 (stereo unspecified) [oxfendazole] (10 µM),0.15,101% (inactive)
O=C1c2cccc(O)c2C(=O)c2c(O)cccc21 [dantron] (10 µM),-0.0545,103% (inactive)
CC(=O)/N=c1/[nH]c(C)c(-c2ccc(Cl)c(S(=O)(=O)NCCO)c2)s1 (0.833333 µM),0.335,104% (inactive)
Oc1cc2c(cc1O)[C@H]1c3ccccc3CN[C@@H]1CC2 (racemic) [dihydrexidine] (10 µM),-0.0209,101% (inactive)
CCCCNC(=O)NS(=O)(=O)c1ccc(C)cc1 [tolbutamide] (10 µM),0.121,96.5% (inactive)
O=C(O)c1cnn(-c2nc3cc(OC(F)(F)F)c(Cl)cc3[nH]2)c1 (10 µM),0.316,88.5% (inactive)
N#Cc1cc(-c2n[nH]c(-c3ccncc3)n2)ccn1 [topiroxostat] (10 µM),0.145,94.5% (inactive)

Compound,morphology score [1],SARS-CoV-2 infection rate [2]
c1cc2c(c(N3CCNCC3)c1)OCCO2 [eltoprazine] (10 µM),0.0367,94.5% (inactive)
CCO[C@@H](Cc1ccc(OCCn2c(C)ccc2-c2ccc(SC)cc2)cc1)C(=O)O [saroglitazar] (10 µM),0.336,92% (inactive)
CN(C)C[C@H](O)Cn1c2ccc(Br)cc2c2cc(Br)ccc21 (racemic) [wiskostatin] (0.833333 µM),0.146,110% (inactive)
O=C(Nc1cnn2ccc(N3CCC[C@@H]3c3cc(F)ccc3F)nc12)N1CC[C@H](O)C1 [larotrectinib] (10 µM),-0.124,122% (inactive)
NC(=O)CN1CC[C@@H](NC(=O)[C@@H]2CCCN2)C1=O (10 µM),0.096,110% (inactive)
N=C1NC(=O)/C(=C/c2ccc(O)cc2)S1 [mirin] (10 µM),-0.0277,112% (inactive)
C[C@@H](O[C@H]1OCCN(Cc2n[nH]c(=O)[nH]2)[C@H]1c1ccc(F)cc1)c1cc(C(F)(F)F)cc(C(F)(F)F)c1 [aprepitant] (10 µM),0.0718,108% (inactive)
O=C1Nc2ccc(I)cc2C1=Cc1cc(Br)c(O)c(Br)c1 (10 µM),0.384,98.5% (inactive)
C[Se]C[C@H](N)C(=O)O [Se-methylselenocysteine] (10 µM),0.107,102% (inactive)
CC(C)=CCC[C@](C)(O)[C@@H]1CC=C(C)CC1 [levomenol] (10 µM),-0.0548,104% (inactive)
CNC[C@H](O)c1ccc(O)c(O)c1 [epinephrine] (10 µM),0.0378,104% (inactive)
CC1=C(/C=C/C(C)=C/C=C/C(C)=C/C=O)C(C)(C)CCC1 [retinaldehyde] (10 µM),-0.111,114% (inactive)
CC1(C)S[C@@H]2[C@H](NC(=O)[C@H](C(=O)O)c3ccsc3)C(=O)N2[C@H]1C(=O)O [ticarcillin] (10 µM),-0.0272,97.5% (inactive)
CNC(=O)N(C)N=O [nitrosodimethylurea] (10 µM),0.0639,106% (inactive)
Nc1ncnc2c1nc(Br)n2[C@@H]1O[C@@H]2COP(=O)(O)O[C@H]2[C@H]1O [8-bromo-cAMP] (10 µM),0.422,102% (inactive)
NS(=O)(=O)Cc1noc2ccccc12 [zonisamide] (10 µM),0.165,95.5% (inactive)
